# Reference: PubChem BioAssay AID834 (PCMD, 2007)
# Screen size: about 85,000 compounds; about 120 (0.14%) were called active. Many of the other results were omitted from the sample, so actives are more common in it than they were. Values without a mark were called inactive.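 How the source made its calls: active means inhibition above 20%; inactive means inhibition below 20%.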
# Assay: clotrimazole potentiators killing Candida biofilms, primary screen, with clotrimazole, Alamar Blue (AID 834);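 further: preformed 24 hr biofilms exposed to compound for 48 hr; 0% = biofilm without compound and 100% = blank killed by clotrimazole plus chlorhexidine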
# Settings: C. albicans biofilm + clotrimazole, at 6 µM, active compounds read high
row,Compound,inhibition
1,C=CCn1c(-c2ccc3[nH]c(C)c(C)c3c2)n[nH]c1=S,0.31%
2,CCC(C)NC(=O)c1ccccc1NC(=O)c1ccccc1N(C)S(C)(=O)=O (stereo not given),-0.05%
3,CC1=NN(C(C)C)C(=O)C1,9.86%
4,Cn1c(Cc2cccc3ccccc23)nnc1SCC(=O)N1CCN(c2cccc(Cl)c2)CC1,2.35%
5,COc1ccc(CN(Cc2ccco2)S(=O)(=O)c2ccc(S(=O)(=O)N3CCCC3)cc2)cc1,1.45%
6,Cc1cccc(N2CCN(C(=O)c3cnn4c(C(F)F)cc(-c5ccccc5)nc34)CC2)c1C,7.54%
7,Cc1ccc(-c2cc(C(=O)NCC3CCCO3)c3ccccc3n2)o1 (stereo not given),5.01%
8,NC1=NC(=O)C2(COC(c3ccccc3Cl)OC2)S1 (stereo not given),14.2%
9,CCOc1ccccc1C(=O)NC1CC2CCCC(C1)N2Cc1ccccc1 (stereo not given),1.7%
10,CC(C)Nc1ncnc2c1nnn2Cc1ccccc1,-1.71%
11,Cc1ccc(/C=N/NC(=O)C2=NNC(c3ccccc3)(c3ccccc3)C2)c(O)c1,2.75%
12,c1ccc(-n2nc3ccccc3n2)cc1,9.8%
13,CCCCCCNCCn1cnc2c(N)ncnc21,8.75%
14,CS(=O)(=O)Nc1ccc(C(=O)N2CCCC2)cc1,6.23%
15,CC1(C)NC(=O)N(CCCCSc2ccc(Cl)cc2)C1=O,4.05%
16,CCCCNC(=O)C1CCCNC1=O (stereo not given),1.47%
17,Cc1ccccc1-c1nnc(SCC(=O)NCc2ccc3c(c2)OCO3)n1C,4.85%
18,CCOC(=O)/C(C#N)=C\c1c(C)cc(C)c(COC(C)=O)c1C,5.54%
19,Cc1nn(Cc2ccccc2)c2c1C(c1ccccc1)C(C#N)=C(N)O2 (stereo not given),4.23%
20,CC(C)(C)NC(=O)Cn1c(SCC(=O)Nc2nccs2)nc2ccccc21,-3.28%
21,Cc1ccc(-n2ccc(=O)c(C(=O)O)n2)cc1,2.26%
22,Cc1ccc(-n2c(CNc3ccc(F)cc3)nnc2SCC(=O)N2CCOCC2)cc1,3.95%
23,CCn1nccc1C(=O)Nc1ccc(Cl)c(Cl)c1,6.51%
24,CCOC(=O)c1cnc(SCc2nc(N)nc(Nc3ccc(OC)cc3)n2)nc1N,1.79%

row,Compound,inhibition
1,COc1cc(C)c(C(C)C)cc1S(=O)(=O)n1ccnc1,1.15%
2,CC(C)(CNC(=O)c1cc(=O)[nH]c2ccccc12)N1CCOCC1,6.02%
3,COC(=O)c1ccccc1Oc1c(F)c(F)nc(N2CCOCC2)c1F,8.84%
4,CCCc1nc(NCc2ccc3c(c2)OCO3)c2nnn(Cc3ccccc3Cl)c2n1,7.6%
5,COc1ccc(CCNc2ncnc3nc[nH]c23)cc1OC,22.7% (active)
6,Cc1ccc(N(Cc2ccc(C(=O)Nc3ccccc3C(=O)NCc3ccco3)cc2)S(C)(=O)=O)cc1C,0.88%
7,CC(C)C(=O)Nc1ccc2c(c1)oc1ccccc12,9.6%
8,Cc1ccc(Cc2c(C)nc3nc(SCC(=O)NCCN4CCOCC4)nn3c2C)cc1,-3.03%
9,CCOC(=O)c1cnc(SCC(=O)Nc2ccccc2C(=O)OC)nc1N,4.94%
10,Cc1ccc(CS(=O)(=O)CCC(=O)NC2CC2)cc1,8.04%
11,O=C1Nc2cc(Cl)c(Cl)cc2N(O)N1c1cc(Cl)cc(Cl)c1,-1.77%
12,CCn1c2ccccc2c2cc(NC(=S)N3CCOCC3)ccc21,5.56%
13,CCn1c(SCC(=O)Nc2ccc(OC)c(OC)c2)nnc1-c1c[nH]c2ccccc12,2.3%
14,O=P(O)(CP(=O)(c1ccccc1)c1ccccc1)c1ccccc1O,7.77%
15,O=C(NCCCn1ccnc1)Nc1ccc(Cl)cc1Cl,8.78%
16,CC1CCc2c(nc3ncnn3c2Nc2ccc(OC(F)(F)F)cc2)C1 (stereo not given),2.5%
17,CCOc1ccc(S(=O)(=O)NCCSc2ccccc2)cc1,-7.35%
18,O=C(NCc1ccccn1)c1cc(-c2ccccc2Cl)on1,-4.95%
19,Cc1ccc(C(c2nnnn2CS(=O)(=O)c2ccc(C)cc2)N2CCC(C(N)=O)CC2)cc1 (stereo not given),-1.5%
20,COc1ccc(NC(=O)C2C3C=CC(C3)C2C(=O)NCc2ccccn2)c(OC)c1 (stereo not given),3.96%
21,Cc1ccccc1-n1c(C)cc(/C=C2\NC(=O)NC2=O)c1C,2.93%
22,O=C(NCCSCc1ccccc1)c1ccc(Cl)c(S(=O)(=O)N2CCOCC2)c1,9.31%
23,CCOC(=O)c1ccc2c(c1)nc(SCC(=O)NC(C)C)n2CC,-0.28%
24,CCOC(=O)C1CSC(CC(=O)Nc2ccc(OCC)cc2)C(=O)N1 (stereo not given),3.56%

row,Compound,inhibition
1,COc1ccc(S(=O)(=O)Nc2ccc3oc(C)c(C(C)=O)c3c2)cc1,-2.16%
2,O=S(=O)(NCCc1ccccc1)c1ccccc1,5.09%
3,Cc1ccc(CCN2CC(C(=O)O)CC2=O)cc1 (stereo not given),2.77%
4,Cc1[nH]n(-c2ccc(Cl)cc2)c(=O)c1/C=N/n1c(C)nc2ccccc2c1=O,7.46%
5,O=c1[nH][nH]c(C(F)(F)F)c1C=NCc1ccccc1Cl,-3.59%
6,COc1ccc(C2=NOC3(CC(=O)N(c4ccc(Cl)cc4)C3=O)C2)c(OC)c1 (stereo not given),8.25%
7,CCCCOc1ccc(N(CC(=O)NCC2CCCO2)C(=O)CCC(=O)Nc2cc(C)ccn2)cc1 (stereo not given),5.21%
8,CCN(c1ccccc1)S(=O)(=O)c1ccc(C(=O)Nc2nccs2)cc1,2.15%
9,COC(=O)c1sccc1-n1cccc1C(=O)C(=O)N1CCCCC1,6.37%
10,CCOC(=O)N1CCN(Cc2nc(N)nc(Nc3ccc(C)cc3)n2)CC1,4.91%
11,CC(C)OC(=O)CN1C(=O)C(=O)c2ccccc21,-1.96%
12,O=C(NC(C(=O)NCCN1CCOCC1)C12CC3CC(CC(C3)C1)C2)C1CCCCC1 (stereo not given),-1.05%
13,COc1ccc(CCNS(=O)(=O)c2ccc(F)cc2)cc1OC,0.3%
14,Brc1ccc(-c2nnc(-c3ccccc3)o2)o1,6.11%
15,CCOC(=O)c1c(NC(C)=O)sc2c(O)c(Br)ccc12,7.32%
16,COC(=O)c1ccccc1Sc1c(/C=N/OCc2ccc(Cl)cc2)c(C(F)(F)F)nn1C,-1.64%
17,CCOc1cccc(NC(=O)Cn2nc(-c3ccc4c(c3)OCCO4)ccc2=O)c1,-3.83%
18,CC(C)NC(=O)CSc1nnc(COc2ccccc2Cl)o1,5.07%
19,O=C(CSc1nnc(-c2cccs2)n1Cc1ccccc1)N1CCc2ccccc2C1,6.37%
20,S=C1NC(c2ccccc2)=NCN1c1ccc(Br)cc1,5.98%
21,C=C(Cl)COC(=O)C1C2C=CC(C2)C1C(=O)O (stereo not given),6.89%
22,CCn1c(=O)c(=O)n(CC)c2cc(S(=O)(=O)N3CCc4ccccc43)ccc21,1.66%
23,CCS(=O)(=O)NCCc1ccc(OC)c(OC)c1,-1.71%
24,CCOc1cc(NC(=O)c2cnccn2)c(OCC)cc1NC(=O)c1ccc(C)cc1,10.1%

row,Compound,inhibition
1,FC(F)(F)c1cc(-c2ccco2)nc(NCc2ccc(Cl)cc2)n1,-7.36%
2,COc1ccc(S(=O)(=O)NCc2ccc(C(=O)N(C)Cc3ccco3)cc2)cc1,4.38%
3,CC(=O)N(C)c1ccc(NC(=O)C(F)(F)F)cc1,0.77%
4,Cc1csc(OCC(=O)Nc2ccc(C)c(C)c2)n1,4.83%
5,CCOc1c(Br)cc(/C=C2\C(=O)N(CCC#N)N=C2C)cc1OC,-1.46%
6,COC(=O)c1ccc(Sc2ccc(F)cc2)c(N)c1,2.2%
7,CCSc1nc(-c2ccc(OC)cc2)cc(-c2ccc(OC)cc2)c1C#N,3.4%
8,COC(=O)[C@@H](NC(=O)Nc1cc(Cl)ccc1C)C(C)C,10.7%
9,COc1ccc(Br)cc1CN1CCN(C(=O)c2cccc(OC)c2OC)CC1,-0.18%
10,O=C(NCC1CCCO1)c1ccc2ccccc2n1 (stereo not given),2.84%
11,CC(=O)Oc1ccc(NC(=O)CCC2CCCCC2)c(C(=O)O)c1,4.27%
12,CC(C)CC(=O)Nc1cc(C(F)(F)F)ccc1N1CCOCC1,1.97%
13,CN(C)[C@@H]1C(=O)C(C(N)=O)=C(O)[C@@]2(O)C(=O)C3=C(O)c4c(O)ccc(Cl)c4[C@@H](O)[C@H]3C[C@@H]12,29.9% (active)
14,CCC(C)NC(=O)c1cc(Cl)ccc1OC (stereo not given),3.81%
15,COc1ccc(C2C(C#N)=C(/N=C/N3CCOCC3)OC3=C2C(=O)CC(C)(C)C3)cc1OC (stereo not given),13.5%
16,COc1ccc(CN2CCCCC2C)cc1OC (stereo not given),0.38%
17,Cn1c2c(c(=O)n(C)c1=O)C(c1cccc([N+](=O)[O-])c1)Nc1ccccc1O2 (stereo not given),6.05%
18,CN(C)S(=O)(=O)c1ccc(N2CCCC2)c(C(=O)NCc2ccccc2)c1,-0.61%
19,Fc1ccccc1/C=C1\CCCC2=C1Nc1ncnn1C2c1ccccc1F (stereo not given),56.5% (active)
20,Clc1cccc(N=C2NN=C(c3ccc4c(c3)OCCO4)CS2)c1,1.81%
21,CCOCCn1c(C(C)C)nc2ccccc21,0.21%
22,O=C(NCc1ccccc1)[C@@H]1CSC2c3ccccc3C(=O)N21 (stereo not given in full),-0.55%
23,OC(c1ccccc1)c1nccn1Cc1ccccc1 (stereo not given),6.12%
